# In ChEMBL document CHEMBL1961873, “Compounds: GSK PKIS; Assays: Nanosyn kinase panel” (2012):
# Assays:
# [1] = target: Protein kinase C gamma type (Homo sapiens) (UniProt P05129); conditions: at 1 µM;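 note: each value is an averaged percent inhibition of the enzyme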
# [2] = target: T1, Protein kinase C iota type (Homo sapiens) (UniProt P41743); conditions: at 0.1 µM
# T1 sequence (whole entry): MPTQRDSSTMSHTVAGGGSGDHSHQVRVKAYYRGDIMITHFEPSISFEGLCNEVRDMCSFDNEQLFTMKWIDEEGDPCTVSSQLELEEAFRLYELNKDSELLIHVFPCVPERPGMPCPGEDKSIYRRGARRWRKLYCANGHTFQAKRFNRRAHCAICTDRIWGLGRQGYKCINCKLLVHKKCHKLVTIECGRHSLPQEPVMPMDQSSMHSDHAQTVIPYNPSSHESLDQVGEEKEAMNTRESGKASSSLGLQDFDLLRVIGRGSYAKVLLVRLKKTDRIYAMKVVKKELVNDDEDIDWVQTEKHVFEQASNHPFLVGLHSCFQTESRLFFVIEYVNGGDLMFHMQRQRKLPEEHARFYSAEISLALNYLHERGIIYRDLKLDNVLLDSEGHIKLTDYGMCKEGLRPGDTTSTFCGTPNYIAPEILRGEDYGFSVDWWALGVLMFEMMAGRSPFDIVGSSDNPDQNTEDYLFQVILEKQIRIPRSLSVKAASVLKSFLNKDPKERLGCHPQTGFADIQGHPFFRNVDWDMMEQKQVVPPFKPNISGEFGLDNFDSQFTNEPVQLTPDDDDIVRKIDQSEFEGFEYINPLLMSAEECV
# [3] = target: T1, Protein kinase C iota type (Homo sapiens); conditions: at 1 µM
# [4] = target: Protein kinase C theta type (Homo sapiens) (UniProt Q04759); conditions: at 0.1 µM
# Sequence of Protein kinase C theta type (Homo sapiens) (Q04759 whole entry, looked up): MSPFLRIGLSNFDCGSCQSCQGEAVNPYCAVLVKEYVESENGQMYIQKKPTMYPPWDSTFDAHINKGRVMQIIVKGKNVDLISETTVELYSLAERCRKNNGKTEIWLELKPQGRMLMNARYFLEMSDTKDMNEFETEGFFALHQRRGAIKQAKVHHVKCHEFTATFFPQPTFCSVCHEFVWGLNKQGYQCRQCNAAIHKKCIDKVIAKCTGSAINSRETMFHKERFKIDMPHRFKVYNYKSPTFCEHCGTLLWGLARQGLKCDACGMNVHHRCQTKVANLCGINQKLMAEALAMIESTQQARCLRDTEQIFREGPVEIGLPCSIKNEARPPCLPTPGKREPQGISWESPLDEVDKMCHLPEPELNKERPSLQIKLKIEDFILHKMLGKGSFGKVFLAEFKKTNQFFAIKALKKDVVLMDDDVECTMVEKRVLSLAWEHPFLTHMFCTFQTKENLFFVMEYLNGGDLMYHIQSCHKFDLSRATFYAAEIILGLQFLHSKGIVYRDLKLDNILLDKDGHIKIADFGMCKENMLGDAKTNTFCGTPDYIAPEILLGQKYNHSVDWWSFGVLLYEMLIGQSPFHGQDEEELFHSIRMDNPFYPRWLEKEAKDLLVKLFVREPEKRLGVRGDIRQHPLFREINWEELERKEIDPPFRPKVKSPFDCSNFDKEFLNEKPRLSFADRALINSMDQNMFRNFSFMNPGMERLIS
# [5] = target: Protein kinase C theta type (Homo sapiens) (UniProt Q04759); conditions: at 1 µM
# [6] = target: Protein kinase C beta type (Homo sapiens) (UniProt P05771); conditions: at 0.1 µM
# Sequence of Protein kinase C beta type (Homo sapiens) (P05771 2-671 limits assumed): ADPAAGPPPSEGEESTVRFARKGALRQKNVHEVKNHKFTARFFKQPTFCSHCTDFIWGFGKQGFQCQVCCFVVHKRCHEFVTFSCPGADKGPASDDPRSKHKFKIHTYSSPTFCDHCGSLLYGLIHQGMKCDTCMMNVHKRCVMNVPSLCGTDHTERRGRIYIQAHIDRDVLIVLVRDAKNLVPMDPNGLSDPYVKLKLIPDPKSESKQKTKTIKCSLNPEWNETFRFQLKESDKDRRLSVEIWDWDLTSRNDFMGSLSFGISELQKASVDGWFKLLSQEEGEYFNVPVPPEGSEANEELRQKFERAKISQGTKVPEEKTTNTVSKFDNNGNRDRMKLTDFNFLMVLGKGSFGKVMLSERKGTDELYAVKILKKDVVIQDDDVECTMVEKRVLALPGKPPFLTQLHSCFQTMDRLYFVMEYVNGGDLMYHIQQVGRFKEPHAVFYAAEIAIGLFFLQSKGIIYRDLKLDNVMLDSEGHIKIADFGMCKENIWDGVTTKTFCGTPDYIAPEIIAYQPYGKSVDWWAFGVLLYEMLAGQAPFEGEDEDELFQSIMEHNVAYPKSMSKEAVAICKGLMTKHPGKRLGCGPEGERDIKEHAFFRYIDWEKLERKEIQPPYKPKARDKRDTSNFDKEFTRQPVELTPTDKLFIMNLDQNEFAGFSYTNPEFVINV
# [7] = target: Protein kinase C beta type (Homo sapiens) (UniProt P05771); conditions: at 1 µM
# [8] = target: T2, Serine/threonine-protein kinase D1 (Homo sapiens) (UniProt Q15139); conditions: at 0.1 µM
# T2 sequence (whole entry): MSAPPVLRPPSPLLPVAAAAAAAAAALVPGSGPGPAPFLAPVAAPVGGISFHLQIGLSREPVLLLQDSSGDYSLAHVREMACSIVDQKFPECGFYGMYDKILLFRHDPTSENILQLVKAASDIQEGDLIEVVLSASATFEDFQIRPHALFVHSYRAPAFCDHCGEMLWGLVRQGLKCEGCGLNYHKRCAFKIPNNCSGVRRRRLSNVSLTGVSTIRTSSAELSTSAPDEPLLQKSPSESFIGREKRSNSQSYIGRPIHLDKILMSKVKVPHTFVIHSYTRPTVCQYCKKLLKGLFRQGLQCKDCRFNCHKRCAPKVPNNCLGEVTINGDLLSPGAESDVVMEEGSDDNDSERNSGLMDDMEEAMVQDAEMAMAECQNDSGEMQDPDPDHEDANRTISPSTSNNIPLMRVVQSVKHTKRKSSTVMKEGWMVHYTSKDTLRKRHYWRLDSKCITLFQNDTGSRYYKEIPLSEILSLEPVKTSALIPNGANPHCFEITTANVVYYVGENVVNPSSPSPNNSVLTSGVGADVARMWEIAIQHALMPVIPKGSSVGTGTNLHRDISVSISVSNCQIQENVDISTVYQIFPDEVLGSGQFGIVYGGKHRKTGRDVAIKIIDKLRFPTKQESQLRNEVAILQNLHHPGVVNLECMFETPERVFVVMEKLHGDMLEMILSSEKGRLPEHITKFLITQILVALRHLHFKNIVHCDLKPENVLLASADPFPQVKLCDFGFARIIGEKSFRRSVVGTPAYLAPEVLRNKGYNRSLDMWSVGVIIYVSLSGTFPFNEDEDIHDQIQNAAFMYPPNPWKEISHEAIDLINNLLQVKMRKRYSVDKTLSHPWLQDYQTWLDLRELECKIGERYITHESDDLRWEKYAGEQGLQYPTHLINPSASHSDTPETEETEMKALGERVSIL
# [9] = target: T2, Serine/threonine-protein kinase D1 (Homo sapiens); conditions: at 1 µM
# [10] = target: T3, Serine/threonine-protein kinase D2 (Homo sapiens) (UniProt Q9BZL6); conditions: at 0.1 µM
# T3 sequence (whole entry): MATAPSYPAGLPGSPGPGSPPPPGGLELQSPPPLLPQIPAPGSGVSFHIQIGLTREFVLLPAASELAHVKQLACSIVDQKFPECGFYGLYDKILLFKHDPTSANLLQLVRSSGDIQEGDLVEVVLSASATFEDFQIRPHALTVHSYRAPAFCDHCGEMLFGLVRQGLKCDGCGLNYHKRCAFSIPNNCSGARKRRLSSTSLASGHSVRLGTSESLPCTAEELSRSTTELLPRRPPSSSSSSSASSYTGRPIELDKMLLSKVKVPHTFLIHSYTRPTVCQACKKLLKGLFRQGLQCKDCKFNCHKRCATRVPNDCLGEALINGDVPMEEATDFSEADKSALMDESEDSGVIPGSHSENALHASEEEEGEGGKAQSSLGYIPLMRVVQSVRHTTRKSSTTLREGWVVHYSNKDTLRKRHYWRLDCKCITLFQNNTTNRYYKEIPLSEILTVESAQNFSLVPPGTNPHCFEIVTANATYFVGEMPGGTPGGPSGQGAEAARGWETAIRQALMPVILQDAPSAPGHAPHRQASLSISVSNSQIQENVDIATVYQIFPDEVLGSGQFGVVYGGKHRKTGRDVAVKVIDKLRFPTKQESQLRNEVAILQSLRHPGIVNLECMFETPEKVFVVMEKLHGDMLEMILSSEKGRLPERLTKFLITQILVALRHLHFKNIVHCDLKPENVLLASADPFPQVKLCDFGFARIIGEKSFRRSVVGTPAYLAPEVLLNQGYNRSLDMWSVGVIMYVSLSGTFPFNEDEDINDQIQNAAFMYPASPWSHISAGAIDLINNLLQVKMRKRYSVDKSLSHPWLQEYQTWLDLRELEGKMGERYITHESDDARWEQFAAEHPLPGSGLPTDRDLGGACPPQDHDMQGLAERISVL
# [11] = target: T3, Serine/threonine-protein kinase D2 (Homo sapiens); conditions: at 1 µM
# [12] = target: T4, Serine/threonine-protein kinase D3 (Homo sapiens) (UniProt O94806); conditions: at 0.1 µM
# T4 sequence (whole entry): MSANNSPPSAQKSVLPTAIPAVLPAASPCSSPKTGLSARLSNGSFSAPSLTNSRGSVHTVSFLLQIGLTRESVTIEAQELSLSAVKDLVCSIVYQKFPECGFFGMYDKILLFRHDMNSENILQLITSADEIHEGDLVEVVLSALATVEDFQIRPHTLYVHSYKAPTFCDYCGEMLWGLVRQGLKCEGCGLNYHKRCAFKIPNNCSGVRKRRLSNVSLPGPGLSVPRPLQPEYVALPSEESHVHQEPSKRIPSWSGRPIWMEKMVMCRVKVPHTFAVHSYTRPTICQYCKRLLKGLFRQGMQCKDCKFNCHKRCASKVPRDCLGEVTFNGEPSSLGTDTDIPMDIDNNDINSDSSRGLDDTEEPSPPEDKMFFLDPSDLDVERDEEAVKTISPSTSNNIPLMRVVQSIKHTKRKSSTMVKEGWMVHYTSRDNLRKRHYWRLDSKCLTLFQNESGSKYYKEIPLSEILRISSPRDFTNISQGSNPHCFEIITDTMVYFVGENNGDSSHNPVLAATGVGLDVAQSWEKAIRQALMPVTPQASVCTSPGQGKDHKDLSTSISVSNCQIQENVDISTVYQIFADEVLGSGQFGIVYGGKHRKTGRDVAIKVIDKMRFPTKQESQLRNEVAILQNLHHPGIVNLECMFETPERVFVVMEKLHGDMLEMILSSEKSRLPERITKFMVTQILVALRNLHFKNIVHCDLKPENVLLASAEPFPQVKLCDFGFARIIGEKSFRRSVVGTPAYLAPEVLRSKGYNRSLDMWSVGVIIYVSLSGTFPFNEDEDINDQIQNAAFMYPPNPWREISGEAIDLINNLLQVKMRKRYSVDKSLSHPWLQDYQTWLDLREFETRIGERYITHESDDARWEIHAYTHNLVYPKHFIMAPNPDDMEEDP
# [13] = target: T4, Serine/threonine-protein kinase D3 (Homo sapiens); conditions: at 1 µM
# [14] = target: T5, cGMP-dependent protein kinase 1 (Homo sapiens) (UniProt Q13976); conditions: at 0.1 µM
# T5 sequence (whole entry): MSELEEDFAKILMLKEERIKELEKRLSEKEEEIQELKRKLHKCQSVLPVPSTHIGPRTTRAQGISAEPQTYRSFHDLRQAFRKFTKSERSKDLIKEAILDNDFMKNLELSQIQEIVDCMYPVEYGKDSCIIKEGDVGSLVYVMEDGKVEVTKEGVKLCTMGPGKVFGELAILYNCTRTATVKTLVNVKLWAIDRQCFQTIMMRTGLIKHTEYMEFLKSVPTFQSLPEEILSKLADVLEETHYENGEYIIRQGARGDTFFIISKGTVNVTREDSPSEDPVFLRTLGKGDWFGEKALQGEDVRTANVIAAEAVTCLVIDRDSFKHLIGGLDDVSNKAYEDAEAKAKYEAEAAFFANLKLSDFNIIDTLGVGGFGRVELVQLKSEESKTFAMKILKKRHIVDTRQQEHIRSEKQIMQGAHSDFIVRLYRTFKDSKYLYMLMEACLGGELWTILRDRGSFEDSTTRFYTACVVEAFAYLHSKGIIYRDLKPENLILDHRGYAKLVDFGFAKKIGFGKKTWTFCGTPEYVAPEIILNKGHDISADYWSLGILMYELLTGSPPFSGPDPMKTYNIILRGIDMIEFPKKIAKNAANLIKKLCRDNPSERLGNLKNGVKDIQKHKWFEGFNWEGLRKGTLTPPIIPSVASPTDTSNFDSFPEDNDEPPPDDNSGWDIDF
# [15] = target: T5, cGMP-dependent protein kinase 1 (Homo sapiens); conditions: at 1 µM
# [16] = target: T6, cGMP-dependent protein kinase 2 (Homo sapiens) (UniProt Q13237); conditions: at 0.1 µM
# T6 sequence (whole entry): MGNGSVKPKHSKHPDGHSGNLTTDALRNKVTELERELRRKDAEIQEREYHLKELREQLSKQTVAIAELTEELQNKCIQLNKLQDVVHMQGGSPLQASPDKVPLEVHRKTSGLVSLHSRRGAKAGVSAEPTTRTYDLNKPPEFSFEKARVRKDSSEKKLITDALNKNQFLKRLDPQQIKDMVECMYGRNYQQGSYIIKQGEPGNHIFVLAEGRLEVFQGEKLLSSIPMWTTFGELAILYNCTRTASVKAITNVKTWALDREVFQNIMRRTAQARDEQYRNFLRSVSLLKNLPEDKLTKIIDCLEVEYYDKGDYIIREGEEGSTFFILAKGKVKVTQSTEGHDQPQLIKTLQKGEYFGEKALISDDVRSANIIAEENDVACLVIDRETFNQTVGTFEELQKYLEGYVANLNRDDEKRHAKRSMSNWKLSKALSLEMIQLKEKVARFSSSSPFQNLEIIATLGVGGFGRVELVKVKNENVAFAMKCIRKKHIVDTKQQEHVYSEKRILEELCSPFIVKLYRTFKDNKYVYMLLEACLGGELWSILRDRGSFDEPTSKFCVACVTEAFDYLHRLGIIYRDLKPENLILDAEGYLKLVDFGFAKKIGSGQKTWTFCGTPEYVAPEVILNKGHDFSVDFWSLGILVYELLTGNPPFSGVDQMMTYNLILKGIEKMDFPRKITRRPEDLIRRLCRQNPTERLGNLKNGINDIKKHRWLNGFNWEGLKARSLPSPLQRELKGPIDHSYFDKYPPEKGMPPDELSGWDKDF
# [17] = target: T6, cGMP-dependent protein kinase 2 (Homo sapiens); conditions: at 1 µM
# [18] = target: T7, cAMP-dependent protein kinase catalytic subunit PRKX (Homo sapiens) (UniProt P51817); conditions: at 0.1 µM
# T7 sequence (whole entry): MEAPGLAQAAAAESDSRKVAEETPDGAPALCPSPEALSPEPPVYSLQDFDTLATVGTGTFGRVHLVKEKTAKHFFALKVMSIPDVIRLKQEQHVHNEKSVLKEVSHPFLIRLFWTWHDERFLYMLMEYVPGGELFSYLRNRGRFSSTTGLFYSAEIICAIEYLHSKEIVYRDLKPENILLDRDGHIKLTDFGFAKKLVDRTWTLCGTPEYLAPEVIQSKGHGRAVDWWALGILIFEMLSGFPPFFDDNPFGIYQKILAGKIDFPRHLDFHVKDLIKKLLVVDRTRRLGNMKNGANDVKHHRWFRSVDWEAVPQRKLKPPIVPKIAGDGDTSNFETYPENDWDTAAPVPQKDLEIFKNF
# [19] = target: T7, cAMP-dependent protein kinase catalytic subunit PRKX (Homo sapiens); conditions: at 1 µM
# [20] = target: Rho-associated protein kinase 1 (Homo sapiens) (UniProt Q13464); conditions: at 0.1 µM;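 note: values are mean percent inhibition of ROCK1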
# Sequence of Rho-associated protein kinase 1 (Homo sapiens) (Q13464 2-1354 limits assumed): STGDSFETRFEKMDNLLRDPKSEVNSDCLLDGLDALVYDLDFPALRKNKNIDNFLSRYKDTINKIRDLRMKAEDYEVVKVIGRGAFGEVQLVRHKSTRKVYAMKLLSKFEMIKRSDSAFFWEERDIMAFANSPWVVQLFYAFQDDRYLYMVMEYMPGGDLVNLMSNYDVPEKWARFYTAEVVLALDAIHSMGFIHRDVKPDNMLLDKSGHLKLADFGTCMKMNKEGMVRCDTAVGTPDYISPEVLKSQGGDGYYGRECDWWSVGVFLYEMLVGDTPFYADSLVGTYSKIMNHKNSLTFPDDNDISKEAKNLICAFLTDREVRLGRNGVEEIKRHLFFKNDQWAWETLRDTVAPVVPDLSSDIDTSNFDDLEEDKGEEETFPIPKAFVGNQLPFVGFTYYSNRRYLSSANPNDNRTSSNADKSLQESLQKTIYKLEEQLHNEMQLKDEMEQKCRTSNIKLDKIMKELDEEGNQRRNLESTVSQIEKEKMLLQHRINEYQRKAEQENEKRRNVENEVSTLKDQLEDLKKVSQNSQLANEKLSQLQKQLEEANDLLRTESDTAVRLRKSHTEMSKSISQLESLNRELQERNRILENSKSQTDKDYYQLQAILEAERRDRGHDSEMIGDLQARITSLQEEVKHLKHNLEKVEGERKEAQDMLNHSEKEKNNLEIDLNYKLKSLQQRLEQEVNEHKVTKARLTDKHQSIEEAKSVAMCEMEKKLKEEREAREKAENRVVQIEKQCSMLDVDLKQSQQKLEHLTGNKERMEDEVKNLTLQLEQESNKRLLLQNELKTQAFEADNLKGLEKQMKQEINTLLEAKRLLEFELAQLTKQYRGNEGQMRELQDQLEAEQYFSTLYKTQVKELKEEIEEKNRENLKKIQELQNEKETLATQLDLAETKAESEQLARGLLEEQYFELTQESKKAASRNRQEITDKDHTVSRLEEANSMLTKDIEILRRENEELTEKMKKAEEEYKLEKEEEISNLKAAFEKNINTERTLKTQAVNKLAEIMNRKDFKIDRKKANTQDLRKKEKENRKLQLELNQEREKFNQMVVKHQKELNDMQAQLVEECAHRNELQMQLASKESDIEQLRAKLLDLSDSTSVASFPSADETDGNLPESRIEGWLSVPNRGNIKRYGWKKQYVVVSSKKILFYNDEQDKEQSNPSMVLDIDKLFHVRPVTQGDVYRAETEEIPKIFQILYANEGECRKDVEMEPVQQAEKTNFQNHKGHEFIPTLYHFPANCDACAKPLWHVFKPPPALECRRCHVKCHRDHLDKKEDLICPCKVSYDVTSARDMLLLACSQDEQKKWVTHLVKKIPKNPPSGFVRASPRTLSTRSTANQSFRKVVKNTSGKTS
structure (smiles),measurement,setting,value
COc1cc2ncnc(Nc3ccc(C)c(O)c3)c2cc1OC,inhibition,[1],7.37%
same,inhibition,[2],3.5%
same,inhibition,[3],1.78%
same,inhibition,[4],3.41%
same,inhibition,[5],5.28%
same,inhibition,[6],2.8%
same,inhibition,[7],5.81%
same,inhibition,[8],4.73%
same,inhibition,[9],9.92%
same,inhibition,[10],5.41%
same,inhibition,[11],10.5%
same,inhibition,[12],5.98%
same,inhibition,[13],8.58%
same,inhibition,[14],3.2%
same,inhibition,[15],3.61%
same,inhibition,[16],2.18%
same,inhibition,[17],3.65%
same,inhibition,[18],2.05%
same,inhibition,[19],2.06%
same,inhibition,[20],0.48%
N#Cc1c(NC(=O)c2ccccc2F)sc2c1CCCC2,inhibition,[1],0.15%
same,inhibition,[2],-1.48%
same,inhibition,[3],-0.75%
same,inhibition,[4],-0.76%
same,inhibition,[5],-0.86%
same,inhibition,[6],-0.47%
same,inhibition,[7],0.43%
same,inhibition,[8],-1.42%
same,inhibition,[9],0.24%
same,inhibition,[10],0.84%
same,inhibition,[11],1.58%
same,inhibition,[12],-2.11%
same,inhibition,[13],-0.58%
same,inhibition,[14],-2.04%
same,inhibition,[15],-0.46%
same,inhibition,[16],-1.17%
same,inhibition,[17],-0.91%
same,inhibition,[18],-0.74%
same,inhibition,[19],-0.83%
same,inhibition,[20],-0.67%
O=S(=O)(CCOCc1ccc(-c2ccc3ncnc(Nc4ccc(OCc5cccc(F)c5)c(Cl)c4)c3c2)o1)c1ccccc1,inhibition,[1],1.98%
same,inhibition,[2],0.8%
same,inhibition,[3],0.31%
same,inhibition,[4],0.62%
same,inhibition,[5],0.48%
same,inhibition,[6],0.96%
same,inhibition,[7],1.53%
same,inhibition,[8],1.15%
same,inhibition,[9],2.02%
same,inhibition,[10],1.72%
same,inhibition,[11],2.14%
same,inhibition,[12],1.07%
same,inhibition,[13],1.96%
same,inhibition,[14],1.36%
same,inhibition,[15],2.37%
same,inhibition,[16],1.18%
same,inhibition,[17],2.63%
same,inhibition,[18],1.21%
same,inhibition,[19],1.09%
same,inhibition,[20],1.34%
